# Columns and labels:
# Assay in all cases: DAPPL (digital affinity profiling via proximity ligation, sequencing); 10 mM Tris-HCl pH 7.5, 50 mM NaCl, 1 mM DTT, 4% glycerol, room temperature, 30 min; GST-TFs on glutathione beads, 16-mer random dsDNA library, 0.1% formaldehyde crosslink after washing; high values mean tight binding
# Conditions in all cases: protein: recombinant; tags: N-terminal GST; dsDNA, one strand shown
# ELK1 = molecular target: T1, ELK1 (Homo sapiens, UniProt P19419 1-428)
# T1 sequence: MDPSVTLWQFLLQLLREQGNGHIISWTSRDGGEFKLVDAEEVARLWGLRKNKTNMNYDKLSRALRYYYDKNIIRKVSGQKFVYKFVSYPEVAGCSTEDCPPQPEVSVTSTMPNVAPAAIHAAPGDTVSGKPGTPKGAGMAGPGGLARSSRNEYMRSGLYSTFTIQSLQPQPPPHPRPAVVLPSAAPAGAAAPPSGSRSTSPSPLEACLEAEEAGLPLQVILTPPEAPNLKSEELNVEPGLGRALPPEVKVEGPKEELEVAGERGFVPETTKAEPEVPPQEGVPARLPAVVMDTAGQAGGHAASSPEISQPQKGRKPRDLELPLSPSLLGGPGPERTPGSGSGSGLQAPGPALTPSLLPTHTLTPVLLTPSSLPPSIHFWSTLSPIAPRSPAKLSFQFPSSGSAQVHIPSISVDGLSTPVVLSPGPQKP
# Summary of the method: (§1)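 Pools were built from human transcription factors expressed in yeast as GST fusions, captured on glutathione beads and DNA-barcoded, along with a tag-only sample. Incubation with 200 nmole of a 16-mer random double-stranded DNA library lasted 30 min at room temperature in Tris/NaCl/DTT/glycerol buffer, and was followed by washing, 0.1% formaldehyde crosslinking, proximity ligation, PCR amplification and Illumina NextSeq500 sequencing. Binding signal is the quotient of each hexamer's read frequency for a factor and its frequency for the tag-only sample.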
# GABPA = molecular target: T2, GABPA (Homo sapiens, UniProt Q06546 1-454)
# T2 sequence: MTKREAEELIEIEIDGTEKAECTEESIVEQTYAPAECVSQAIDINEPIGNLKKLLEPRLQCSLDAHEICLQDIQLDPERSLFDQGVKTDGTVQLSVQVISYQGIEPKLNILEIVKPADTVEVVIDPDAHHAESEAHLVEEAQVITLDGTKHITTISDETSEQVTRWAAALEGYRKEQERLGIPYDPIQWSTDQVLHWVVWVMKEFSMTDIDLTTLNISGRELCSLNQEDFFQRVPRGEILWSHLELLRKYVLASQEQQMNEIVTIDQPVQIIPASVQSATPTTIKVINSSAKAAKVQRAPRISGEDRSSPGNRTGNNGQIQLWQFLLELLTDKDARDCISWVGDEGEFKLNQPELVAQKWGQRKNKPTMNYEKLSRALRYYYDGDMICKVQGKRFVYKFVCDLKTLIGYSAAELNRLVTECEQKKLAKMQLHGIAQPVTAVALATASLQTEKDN
# Summary of the method: as §1
# ERG = molecular target: T3, ERG (Homo sapiens, UniProt P11308 1-479)
# T3 sequence: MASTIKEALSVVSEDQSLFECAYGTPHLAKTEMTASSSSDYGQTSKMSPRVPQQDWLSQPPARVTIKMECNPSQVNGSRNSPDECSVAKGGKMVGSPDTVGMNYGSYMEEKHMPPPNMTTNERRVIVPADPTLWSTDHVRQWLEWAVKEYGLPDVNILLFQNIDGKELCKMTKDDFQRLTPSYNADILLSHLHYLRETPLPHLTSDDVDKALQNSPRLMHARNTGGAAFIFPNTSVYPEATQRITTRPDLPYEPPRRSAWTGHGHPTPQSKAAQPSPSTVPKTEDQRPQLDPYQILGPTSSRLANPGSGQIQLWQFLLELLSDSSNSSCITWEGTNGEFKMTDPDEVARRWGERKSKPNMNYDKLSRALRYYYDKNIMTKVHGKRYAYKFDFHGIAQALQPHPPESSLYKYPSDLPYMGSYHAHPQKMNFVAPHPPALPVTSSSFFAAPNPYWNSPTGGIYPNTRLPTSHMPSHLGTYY
# Summary of the method: as §1
# ELF1 = ELF1 (Homo sapiens, UniProt P32519 1-619)
# Chain of ELF1 (P32519 whole entry): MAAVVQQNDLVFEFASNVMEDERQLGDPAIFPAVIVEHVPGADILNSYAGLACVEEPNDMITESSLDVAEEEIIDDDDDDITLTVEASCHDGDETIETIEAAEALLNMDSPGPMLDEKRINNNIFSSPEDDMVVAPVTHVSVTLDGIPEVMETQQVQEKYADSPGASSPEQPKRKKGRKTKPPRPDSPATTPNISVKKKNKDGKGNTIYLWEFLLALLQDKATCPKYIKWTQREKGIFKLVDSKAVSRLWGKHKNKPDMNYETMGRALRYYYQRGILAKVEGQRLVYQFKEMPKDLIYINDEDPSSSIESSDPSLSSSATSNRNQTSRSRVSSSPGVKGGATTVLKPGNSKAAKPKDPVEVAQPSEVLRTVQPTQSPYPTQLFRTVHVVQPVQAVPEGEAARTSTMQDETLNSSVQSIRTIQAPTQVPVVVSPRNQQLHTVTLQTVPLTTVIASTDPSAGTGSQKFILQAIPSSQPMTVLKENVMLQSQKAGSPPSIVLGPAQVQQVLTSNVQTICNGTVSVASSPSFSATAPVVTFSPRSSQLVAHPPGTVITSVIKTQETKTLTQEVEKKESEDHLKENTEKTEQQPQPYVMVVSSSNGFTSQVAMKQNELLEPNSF
# Summary of the method: as §1
# EHF = molecular target: T4, EHF (Homo sapiens, UniProt Q9NZC4 1-300)
# T4 sequence: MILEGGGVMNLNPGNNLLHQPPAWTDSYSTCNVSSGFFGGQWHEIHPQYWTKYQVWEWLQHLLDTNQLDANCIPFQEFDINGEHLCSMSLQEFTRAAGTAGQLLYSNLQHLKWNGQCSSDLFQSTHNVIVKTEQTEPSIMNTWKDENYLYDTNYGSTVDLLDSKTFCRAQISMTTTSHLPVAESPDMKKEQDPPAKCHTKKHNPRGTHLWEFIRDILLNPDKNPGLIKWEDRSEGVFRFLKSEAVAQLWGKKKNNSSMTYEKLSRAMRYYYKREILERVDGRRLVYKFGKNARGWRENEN
# Summary of the method: as §1
# SPI1 = SPI1 (Homo sapiens, UniProt P17947 1-270)
# Summary of the method: as §1
# SPIB = SPIB (Homo sapiens, UniProt Q01892 1-262)
# Chain of SPIB (Q01892 whole entry): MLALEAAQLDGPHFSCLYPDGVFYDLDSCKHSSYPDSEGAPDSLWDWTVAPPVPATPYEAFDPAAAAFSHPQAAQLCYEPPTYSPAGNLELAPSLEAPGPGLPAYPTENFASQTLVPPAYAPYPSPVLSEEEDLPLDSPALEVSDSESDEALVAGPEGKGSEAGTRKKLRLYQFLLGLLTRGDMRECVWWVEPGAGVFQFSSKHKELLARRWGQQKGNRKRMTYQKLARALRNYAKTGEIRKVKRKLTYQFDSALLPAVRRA
# Summary of the method: as §1
# FEV = molecular target: T5, FEV (Homo sapiens, UniProt Q99581 1-238)
# T5 sequence: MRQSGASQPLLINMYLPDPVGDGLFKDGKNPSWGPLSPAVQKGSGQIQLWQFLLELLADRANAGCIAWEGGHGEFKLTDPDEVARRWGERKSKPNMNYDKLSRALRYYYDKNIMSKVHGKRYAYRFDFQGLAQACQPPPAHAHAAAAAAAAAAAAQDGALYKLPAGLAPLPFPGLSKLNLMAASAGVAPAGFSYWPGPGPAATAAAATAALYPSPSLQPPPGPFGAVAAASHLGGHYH
# Summary of the method: as §1
# ETV5 = ETV5 (Homo sapiens, UniProt P41161 1-510)
# Chain of ETV5 (P41161 whole entry): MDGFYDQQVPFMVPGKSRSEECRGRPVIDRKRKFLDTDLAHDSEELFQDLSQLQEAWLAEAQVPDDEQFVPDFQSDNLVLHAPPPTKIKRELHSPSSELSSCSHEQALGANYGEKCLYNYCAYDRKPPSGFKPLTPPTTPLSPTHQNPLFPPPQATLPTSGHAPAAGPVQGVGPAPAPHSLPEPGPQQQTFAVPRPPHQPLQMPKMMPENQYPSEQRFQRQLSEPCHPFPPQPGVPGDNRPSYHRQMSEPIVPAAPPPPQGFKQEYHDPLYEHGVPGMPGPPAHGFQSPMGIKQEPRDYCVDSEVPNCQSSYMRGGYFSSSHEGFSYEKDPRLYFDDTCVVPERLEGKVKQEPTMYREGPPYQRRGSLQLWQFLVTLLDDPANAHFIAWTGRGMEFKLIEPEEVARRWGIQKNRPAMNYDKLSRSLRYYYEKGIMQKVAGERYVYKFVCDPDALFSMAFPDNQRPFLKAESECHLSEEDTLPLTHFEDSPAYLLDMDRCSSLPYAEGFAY
# Summary of the method: as §1
# ELF4 = ELF4 (Homo sapiens, UniProt Q99607 1-663)
# Chain of ELF4 (Q99607 whole entry): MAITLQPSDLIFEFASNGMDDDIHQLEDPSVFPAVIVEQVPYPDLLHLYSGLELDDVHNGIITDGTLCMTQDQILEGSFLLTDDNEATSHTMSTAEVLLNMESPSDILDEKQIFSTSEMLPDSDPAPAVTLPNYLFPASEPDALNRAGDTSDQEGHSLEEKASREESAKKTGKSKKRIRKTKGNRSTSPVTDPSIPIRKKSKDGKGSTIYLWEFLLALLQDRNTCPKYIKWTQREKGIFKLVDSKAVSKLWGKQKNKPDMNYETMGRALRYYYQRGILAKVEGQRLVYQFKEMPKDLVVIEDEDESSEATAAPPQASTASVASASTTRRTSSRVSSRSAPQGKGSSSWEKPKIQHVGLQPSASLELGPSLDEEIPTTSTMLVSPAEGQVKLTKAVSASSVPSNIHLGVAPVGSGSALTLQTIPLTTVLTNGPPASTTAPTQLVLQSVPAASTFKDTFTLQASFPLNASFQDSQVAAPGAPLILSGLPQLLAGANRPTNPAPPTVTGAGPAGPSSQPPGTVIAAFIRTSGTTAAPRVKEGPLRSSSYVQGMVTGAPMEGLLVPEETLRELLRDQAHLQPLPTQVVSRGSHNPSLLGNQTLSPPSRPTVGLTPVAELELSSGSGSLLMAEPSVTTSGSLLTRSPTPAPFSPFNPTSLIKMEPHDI
# Summary of the method: as §1
sequence,measurement,setting,value
CAAACA,binding signal,ELK1,"1.15 fold enrichment (6-mer frequency, TF over GST control)"
same,binding signal,GABPA,"1.18 fold enrichment (6-mer frequency, TF over GST control)"
same,binding signal,ERG,"1.18 fold enrichment (6-mer frequency, TF over GST control)"
same,binding signal,ELF1,"1.08 fold enrichment (6-mer frequency, TF over GST control)"
same,binding signal,EHF,"1.09 fold enrichment (6-mer frequency, TF over GST control)"
same,binding signal,SPI1,"1.14 fold enrichment (6-mer frequency, TF over GST control)"
same,binding signal,SPIB,"1.13 fold enrichment (6-mer frequency, TF over GST control)"
same,binding signal,FEV,"1.1 fold enrichment (6-mer frequency, TF over GST control)"
same,binding signal,ETV5,"1.13 fold enrichment (6-mer frequency, TF over GST control)"
same,binding signal,ELF4,"1.14 fold enrichment (6-mer frequency, TF over GST control)"

# — paper PMC7862700, “An all-to-all approach to the identification of sequence-specific readers for epigenetic DNA modifications on cytosine”
